# Compounds with a hit are over-represented: about 3.7% of the library has one in this group of screens.
# DRV1 agonist = GPR32 (DRV1) agonism, beta-arrestin recruitment; CHO-K1 GPR32 beta-arrestin PathHunter luminescence, 90 min; zero percent set by DMSO-only wells; activation, % at 76.9 µM; 48,000 tested, 2.5% active; AID 1346428;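 active = activation of at least 60% and not above a set upper limit, about 1 call in 100 departs from these limits; inconclusive = activation of 40% to 60%, or above that upper limit; inactive = activation under 40%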
# Target sequence (O75388 whole entry, looked up): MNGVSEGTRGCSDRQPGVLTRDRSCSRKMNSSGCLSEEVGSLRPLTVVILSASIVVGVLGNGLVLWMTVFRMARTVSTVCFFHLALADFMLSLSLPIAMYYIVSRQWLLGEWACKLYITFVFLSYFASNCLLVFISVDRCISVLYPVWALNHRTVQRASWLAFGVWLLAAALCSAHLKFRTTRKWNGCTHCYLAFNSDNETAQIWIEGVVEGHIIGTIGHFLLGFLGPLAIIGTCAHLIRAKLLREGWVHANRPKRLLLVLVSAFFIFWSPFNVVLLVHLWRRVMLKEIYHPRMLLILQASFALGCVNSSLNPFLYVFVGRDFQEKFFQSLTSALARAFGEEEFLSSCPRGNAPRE
#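 Agonism was scored by beta-Gal fragment complementation (chemiluminescent read, 1 h detection at ambient temperature) reporting beta-arrestin binding to GPR32 in engineered CHO-K1 cells. Compound treatment lasted 90 min at 37 C, normalized to a DMSO basal control.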
# HTT promoter inh = inhibitors of huntingtin promoter activity | HEK293 HTT promoter firefly luciferase reporter, 24 h | Potency, µM (doses to about 57.5 µM), hits mostly inhibitors | 48,000 tested, 0.93% active; also: nearly all actives have a fitted effect of over 50% in size
#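 HEK293 cells carrying firefly luciferase reporters were seeded at 2,500 per well in Opti-MEM and cultured for 24 h. They were then treated with compounds at up to 57.5 uM final for 24 h at 37 degrees C before Dual-Glo luminescence readout.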
# HTT-AS act = activators of huntingtin-antisense promoter activity. HEK293 HTT-AS promoter firefly luciferase reporter, 24 h; response scale: percent change from vehicle, -100% = no light. 48,000 tested, 0.24% active. Potency, µM (titrated, usually from 57.5 µM), actives largely listed as activators; also: nearly all actives have a fitted effect of over 55% in size
#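 HEK293 luciferase promoter-reporter cells (2,500/well) plated 24 h, then compounds added at up to 57.5 uM final for 24 h at 37 °C. Firefly luminescence by Dual-Glo, normalized to vehicle (0%) and zero RLU (-100%).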
# A number is an active result; . = inactive; ? = inconclusive; / = no result shown. Unless noted, calls follow the shape of the dose curve; as a rule, active = well fitted curve in the direction sought with a large enough effect; inconclusive = small, poorly fitted or top-dose-only effect, or another doubt; inactive = no such curve, though single readings can be large; an effect the other way counts as inactive or inconclusive.
SMILES,DRV1 agonist,HTT promoter inh,HTT-AS act
C[N+]1(C)[C@@H]2CC(OC(=O)[C@H](CO)c3ccccc3)C[C@H]1[C@H]1O[C@@H]12 (stereo partly specified),/,.,.
C[C@]12CC[C@@H]3c4ccc(O)cc4CC[C@H]3[C@H]1[C@@H](O)[C@@H](O)[C@H]2O,/,.,.
CCCc1ccc(C2Sc3ccccc3NC3=C2C(=O)c2ccccc23)cc1 (stereo unspecified),.,32µM,.
CCOc1ccc(NC(=O)CCc2c(C)nc3cc(-c4ccc(Cl)cc4)nn3c2C)cc1,.,?,.
CCc1nnc(NC(=O)c2nc(SCc3ccccc3C)ncc2Cl)s1,.,.,.
O=C(CCC1N=C2c3ccccc3N=C(SCc3ccc(Cl)cc3)N2C1=O)NCCc1ccccc1 (stereo unspecified),.,.,.
O=C(NCC(c1ccco1)S(=O)(=O)c1ccc(Cl)cc1)c1ccccc1F (stereo unspecified),.,.,.
O=C1CCSc2ccc(S(=O)(=O)Nc3ccc(Cl)c(C(F)(F)F)c3)cc2N1,71,.,.
CCCCOC(=O)c1ccc(NC(=O)c2ccc3c(c2)CCCN3S(C)(=O)=O)cc1,.,5.01µM,.
Nc1nc(Cl)nc2c1ncn2[C@@H]1O[C@H](COP(=O)(O)OP(=O)(O)OP(=O)(O)O)[C@@H](O)[C@H]1O,.,/,/
NS(=O)(=O)c1cccc2c1C(=O)c1cccc(O)c1C2=O,/,?,.
CC(C)c1ccc(NC(=O)CCNS(=O)(=O)c2ccc3c(c2)CCCC(=O)N3)cc1,.,.,.
Cc1nc2cc(-c3cccc(F)c3)nn2c(C)c1CCC(=O)NC1CCCCC1,.,1.3µM,.
O=C(Nc1ccc(F)c(F)c1)c1cc(S(=O)(=O)NC2CCCCCC2)ccc1F,.,25µM,.
Cc1cccc(-n2nnc(-c3nc(-c4cccs4)no3)c2N)c1C,.,.,0.35µM
Cc1ccc(Cl)cc1NC(=O)C(C)n1nnc2sc3c(c2c1=O)CCCC3 (stereo unspecified),.,.,.
COc1cc(Oc2ccnc3cc(OC)c(OC)cc23)ccc1NC(=O)NC(C)c1nccs1 (stereo unspecified),/,.,.
Cc1ccc(C)c(N2CCN(CCCNC(=O)c3ccc4nc(N5CCC(C)CC5)sc4c3)CC2)c1,.,.,?
CC(C)c1ccc(NC(=O)c2cc(S(=O)(=O)NC3CCCCC3)ccc2F)cc1,.,?,.
CC1=CC(=O)c2ccccc2C1=O,62.4,.,.
Cc1nc2nc(C)c(CCC(=O)NCc3cccc(Cl)c3)c(C)n2n1,.,.,.
Cc1nn(CC(=O)NCc2ccc(N(C)C)cc2)c(=O)c2c(C)n(-c3ccc(Cl)cc3)nc12,.,?,.
CCc1c(C)nc2nncn2c1NCc1ccccc1,.,?,.
CCOc1ccc(S(=O)(=O)NCCc2csc(-c3ccc(Cl)cc3)n2)cc1,69,?,.
Cc1c(NS(C)(=O)=O)cccc1-c1nc2ccccc2s1,.,?,.
SMILES,DRV1 agonist,HTT promoter inh,HTT-AS act
CC[C@@]1(O)C(=O)OCc2c1cc1n(c2=O)Cc2c-1nc1ccccc1c2/C=N/OC(C)(C)C,.,.,.
NC(=O)c1ccc(-c2nc(-c3ccc4c(c3)OCCO4)c(-c3ccccn3)[nH]2)cc1,/,.,.
CC(=O)N[C@@H](CCC(N)=O)C(=O)O,.,.,.
CCc1nn(CC(=O)N2CCN(c3cccc(C)c3C)CC2)c(=O)c2cc3sccc3n12,.,.,.
Cc1ccc(C)c(NC(=O)NCc2ccc3c(c2)CCN3C(=O)c2ccccc2)c1,.,?,.
CCc1cccc(CC)c1N(COC)C(=O)Cn1c(C)nc2ccccc21,.,?,.
Cc1nc(C(=O)NCC(=O)O)c(O)c2ccc(Oc3ccccc3)cc12,/,.,.
CO[C@H]1/C=C\O[C@@]2(C)Oc3c(C)c(O)c4c(O)c(c5c(nc6cc(C)ccn65)c4c3C2=O)NC(=O)C(C)=CC=C[C@H](C)[C@H](O)[C@@H](C)[C@@H](O)[C@@H](C)[C@H](OC(C)=O)[C@H]1C,/,.,.
Cc1cccc(NC(=O)Cn2c(=O)oc3cc(S(=O)(=O)NCc4ccccc4)ccc32)c1,65.1,?,.
CCn1c(=O)cc(SCC(=O)NCc2ccc(OC)cc2OC)c2ccccc21,.,.,.
NC(=O)c1ncn([C@@H]2O[C@H](CO)[C@@H](O)[C@@H]2O)n1,/,.,.
O=C(O)c1ccccc1C(=O)Nc1ccc(-c2ccccc2)cc1,/,?,.
Cc1ccccc1NS(=O)(=O)c1ccc2[nH]cc(C(=O)NC3CCCCC3)c(=O)c2c1,.,?,.
Cc1ccc(C)c(CN2C(=O)c3ccccc3S(=O)c3ccc(C(=O)NCCc4ccc(Cl)cc4)cc32)c1 (stereo unspecified),.,?,.
CCOC(=O)N1CCc2c(sc(NCc3cccc(F)c3)c2C(=O)Nc2ccc(OC)cc2OC)C1,.,?,.
CC(C)C[C@H](NC(=O)[C@H](Cc1ccccc1)NC(=O)c1cnccn1)B(O)O,?,?,.
Cc1nc2c(-c3ccccc3)c(C)[nH]n2c(=O)c1Cc1ccc(Br)cc1,.,13µM,.
NC(=O)c1cccc2cn(-c3ccc([C@@H]4CCCNC4)cc3)nc12,/,.,.
CNC(=O)c1cc(Oc2ccc(NC(=O)Nc3cc(C(C)(C)C)nn3-c3ccc4ncccc4c3)c(F)c2)ccn1,/,.,.
Cc1noc(/C=C/c2ccco2)c1S(=O)(=O)N1CCC(C(=O)Nc2ccc(F)c(Cl)c2)CC1,.,32µM,.
CC(=O)Nc1ccc(NC(=O)c2nc(SCc3ccccc3C)ncc2Cl)cc1,65,.,.
Cc1ccc(CNC(=O)c2nc(SCc3ccccc3F)ncc2Cl)cc1,.,.,.
COc1ccc(-c2cc(C)no2)cc1S(=O)(=O)Nc1c(C)cc(C)cc1C,.,.,.
CCC(=O)N1CCc2cc(S(=O)(=O)N(C)c3cccc(C)c3)ccc21,63,.,.
Cc1cc(O)c(C(C)C)cc1Cl,85.6,.,.
SMILES,DRV1 agonist,HTT promoter inh,HTT-AS act
CCOc1ccc(CCNC(=O)CN2CCN(Cc3ccc(F)cc3Cl)C2=O)cc1OCC,75.4,.,.
C[C@]12CCC(=O)C=C1[C@@H]1C[C@@H]1[C@H]1[C@@H]3[C@@H]4C[C@@H]4[C@@]4(CCC(=O)O4)[C@@]3(C)CC[C@@H]12,.,.,.
COc1cc(-c2nn(C3CCC(N4CCN(C(C)=O)CC4)CC3)c3ncnc(N)c23)ccc1NC(=O)c1cc2ccccc2n1C (stereo unspecified),/,.,.
CN1CCc2c(c3ccccc3n2Cc2ccc(C(=O)NO)cc2)C1,/,?,.
CC1(C)C(=O)N(CCN2CCC(C(=O)c3ccc(F)cc3)CC2)c2ccccc21,.,.,.
Cc1ccc(/C=C/c2onc(C)c2S(=O)(=O)N2CCC(C(=O)NCc3ccco3)CC2)cc1,88,.,.
O=C(Nc1ccc(F)c(Cl)c1)C1CCCN1S(=O)(=O)c1ccc(F)cc1 (stereo unspecified),83.3,?,.
CCOc1ccc(C(=O)Nc2ccc3nc(SCc4ccccc4)sc3c2)cc1,62.8,.,.
CCn1c(-c2ccc(S(=O)(=O)N3CCOCC3)cc2)csc1=Nc1ccc(C)c(Cl)c1,.,.,.
